The target of assay [1] is Glutathione peroxidase 1 (Homo sapiens) (UniProt P07203). Put plainly: Primary qHTS Assay for Inhibitors of Recombinant Selenoprotein Glutathione Peroxidase 1 (GPX1) (AID 1845191). Further: nearly all actives have a fitted effect of over 65% in size. An outline of the steps: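 Recombinant GPX1 (10 nM final) was preincubated with compound for 30 min at room temperature, then reacted with 1 mM GSH, 0.5 mM CHP, 0.5 mM NADPH and 100 nM glutathione reductase; NADPH fluorescence (340/450 nm) was read at 0 and 15 min.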
Sequence of Glutathione peroxidase 1 (Homo sapiens) (P07203 whole entry, looked up): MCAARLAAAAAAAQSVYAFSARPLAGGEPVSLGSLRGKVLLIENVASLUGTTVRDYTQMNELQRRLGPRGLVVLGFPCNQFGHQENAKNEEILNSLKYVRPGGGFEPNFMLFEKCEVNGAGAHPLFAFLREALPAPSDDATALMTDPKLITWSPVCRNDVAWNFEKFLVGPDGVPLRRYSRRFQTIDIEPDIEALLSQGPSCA
For orientation: Quantitative high-throughput screening tests each substance at several concentrations.

Assay [2] addresses Phospholipid hydroperoxide glutathione peroxidase GPX4 (Homo sapiens) (UniProt P36969). Put plainly: Primary qHTS Assay for Inhibitors of Recombinant Selenoprotein Glutathione Peroxidase 4 (GPX4) (AID 1845192). Further: nearly all actives have a fitted effect of over 65% in size. Further: potency means the concentration at half of the fitted maximal effect. An outline of the steps:
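GR-coupled readout: 100 nM GR, 1 mM GSH, 0.5 mM NADPH; NADPH fluorescence (ex 340/em 450 nm) read at t=0 and after 15 min RT. GPX4 200 nM, preincubated 30 min with compound; substrate 0.5 mM CHP.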

A short description of assay [3]: Quantitative High-Throughput drug screen in 47 multiple myeloma cell lines against the NCATS MIPE library collection: FR4_PLB cell viability assay (AID 1918924; further: nearly all actives have a fitted effect of over 35% in size; further: potency means the concentration at half of the fitted maximal effect). An outline of the steps: (§1)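 CellTiter-Glo luminescence (ATP) after 48 h compound exposure, 37C/5% CO2; 500 cells/well; MIPE 4.0 approved/investigational drugs pinned in; DMSO = 100%, media only = 0% viability.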

Assay [4] can be described thus: Quantitative High-Throughput drug screen in 47 multiple myeloma cell lines against the NCATS MIPE library collection: Delta47_JCRB cell viability assay (AID 1918925; further: nearly all actives have a fitted effect of over 45% in size; further: potency means the concentration at half of the fitted maximal effect). Summed up: (§2)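 Myeloma cells (500 per well) were exposed to MIPE 4.0 compounds by pin transfer and incubated 48 hours at 37C, 5% CO2. Viability was read as ATP by CellTiter-Glo luminescence, normalised to DMSO (100%) and media-only (0%) wells.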

Assay [5] can be described thus: Quantitative High-Throughput drug screen in 47 multiple myeloma cell lines against the NCATS MIPE library collection: EJM_DSMZ cell viability assay (AID 1918926; further: nearly all actives have a fitted effect of over 30% in size; further: potency means the concentration at half of the fitted maximal effect). An outline of the steps:
as §2

A short description of assay [6]: Quantitative High-Throughput drug screen in 47 multiple myeloma cell lines against the NCATS MIPE library collection: AMO1_DSMZ cell viability assay (AID 1918927; further: nearly all actives have a fitted effect of over 30% in size; further: potency means the concentration at half of the fitted maximal effect). An outline of the steps: as §2
A short description of assay [7]: Quantitative High-Throughput drug screen in 47 multiple myeloma cell lines against the NCATS MIPE library collection: ARP1_JJKsccF8 cell viability assay (AID 1918928; further: nearly all actives have a fitted effect of over 40% in size; further: potency means the concentration at half of the fitted maximal effect). Summed up: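 Myeloma cells at 500 per well in 1536-well format treated with MIPE 4.0 library by pin transfer for 48 h at 37C, 5% CO2. Viability from ATP luminescence (CellTiter-Glo), normalized to DMSO (100%) and media-only (0%) wells.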

The nature of assay [8]: Quantitative High-Throughput drug screen in 47 multiple myeloma cell lines against the NCATS MIPE library collection: ARD_JJKsccE7 cell viability assay (AID 1918929; further: potency means the concentration at half of the fitted maximal effect). Summed up:
as §2

Assay [9] can be described thus: Quantitative High-Throughput drug screen in 47 multiple myeloma cell lines against the NCATS MIPE library collection: Karpas620_DSMZ cell viability assay (AID 1918959). Further: nearly all actives have a fitted effect of over 30% in size. Further: potency means the concentration at half of the fitted maximal effect. Summed up: as §1
Assay [10] deals with Luciferin 4-monooxygenase (Photinus pyralis) (UniProt P08659). Put plainly: Primary firefly luciferase (FLuc) qHTS assay for identification of artifact compounds. (AID 1845220). Further: nearly all actives have a fitted effect of over 60% in size. Summed up: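 qHTS, 15 min compound preincubation with substrate (10 uM luciferin, 10 uM ATP) at RT, then 10 nM FLuc; 5 min; luminescence; % inhibition vs no-enzyme/DMSO controls, 4-parameter Hill fit.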

Assay [11] in a line: Primary redox qHTS assay for identification of artifact compounds. (AID 1845223). An outline of the steps: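 Amplex Red (25 uM) and HRP (250 mU/mL) in HBSS, with compounds for 15 min, then 250 uM DTT for 30 min, room temperature, dark. Fluorescence 525/598 nm read; normalized to DMSO and 10 uM DA3003; Hill fit.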
For assay [12], the system named is Nanoluciferase (engineered Oplophorus gracilirostris luciferase). The assay can be described thus: Primary Nanoluciferase (NLuc) qHTS assay for identification of artifact compounds. (AID 1845222).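 Further: series mostly up to about 54 µM; 0% = DMSO and -100% = no enzyme.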 An outline of the steps:
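Luminescence read-out of secreted NLuc in S16 cell conditioned medium (1:55); compounds tested with 15 min RT preincubation, then Nano-Glo substrate 1:100, 5 min. % inhibition vs no-enzyme and DMSO controls, 4-parameter Hill fit.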

Usually viability stands for a per cent measure of how many cells are alive, often set against a control.

Values without a mark were called inactive. Inconclusive results are not listed. The source made the active and inactive calls. The call rests on the fitted dose curve; in most records, active means well fitted curve in the direction sought with a large enough effect; inconclusive means small, poorly fitted or top-dose-only effect, or another doubt; inactive means no such curve, though single readings can be large; an effect the other way counts as inactive or inconclusive.

Sequence of Phospholipid hydroperoxide glutathione peroxidase GPX4 (Homo sapiens) (P36969 whole entry, looked up): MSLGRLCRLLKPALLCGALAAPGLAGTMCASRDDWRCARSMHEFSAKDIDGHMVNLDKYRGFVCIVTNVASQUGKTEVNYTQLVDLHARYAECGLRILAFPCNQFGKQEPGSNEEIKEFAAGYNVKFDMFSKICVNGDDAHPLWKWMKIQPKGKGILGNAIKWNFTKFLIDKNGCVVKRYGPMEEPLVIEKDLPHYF

On to `CC(=O)SC[C@@H](C)C(=O)N1CCC[C@H]1C(=O)N[C@@H](Cc1ccccc1)C(=O)O`, for which the Potency entry in assay [1], in assay [2], in assay [3], in assay [4], in assay [5] and in assay [6] was “inactive” in each case. Moreover, the Potency entry in assay [7], in [8] and in assay [9] was “inactive” each time.

As for `CN1CC[C@@H](c2c(O)cc(O)c3c(=O)cc(-c4ccccc4Cl)oc23)[C@@H](O)C1`, the Potency result in assay [1] and in assay [2] was “inactive” each time. The Potency is 0.0332 µM (active) in [3]; 0.0662 µM (active) in assay [4]; 0.0743 µM (active) in assay [5]; 0.0264 µM (active) in [6]; 0.0833 µM (active) in [7]; 0.0469 µM (active) in [8]. The Potency in [9] was 0.0935 µM (active).

In the case of `C=CC(=O)Nc1cc2c(Nc3ccc(F)c(Cl)c3)ncnc2cc1OCCCN1CCOCC1`, the Potency entry in assay [1] and in assay [2] was “inactive” in each case. Besides, the Potency is 14.8 µM (active) in [3], 2.96 µM (active) in [4], 7.43 µM (active) in [5] and 5.9 µM (active) in assay [7].

For the molecule `CC1(O)CC(c2nc(-c3ccc4ccc(-c5ccccc5)nc4c3)c3c(N)nccn23)C1` (stereo not drawn), the Potency entry in [1], in assay [2], in assay [10] and in assay [11] was “inactive” in each case. Also, the Potency is 7.43 µM (active) in assay [3]; 0.0833 µM (active) in assay [4]; 6.62 µM (active) in assay [5]; 2.96 µM (active) in assay [6]; 5.9 µM (active) in [7]; 0.105 µM (active) in assay [8].

For `CCN(CC)CCCCNc1ncc2cc(-c3cc(OC)cc(OC)c3)c(NC(=O)NC(C)(C)C)nc2n1`, the Potency entry in assay [1] and in assay [2] was “inactive” throughout. For the same molecule, the Potency is 20.9 µM (active) in assay [3]; 9.35 µM (active) in assay [4]; 23.5 µM (active) in assay [5]; 26.4 µM (active) in assay [6]; 23.5 µM (active) in assay [7]; 23.5 µM (active) in assay [8]. In addition, in assay [9], the Potency was 26.4 µM (active).

With `CNC(=O)c1nn(C)c2c1C(C)(C)Cc1cnc(Nc3ccc(N4CCN(C)CC4)cc3)nc1-2`, the Potency entry in [1], in assay [2], in assay [10] and in [12] was “inactive” throughout. In addition, the Potency is 1.66 µM (active) in [3]; 1.05 µM (active) in [4]; 2.64 µM (active) in [5]; 1.18 µM (active) in [6]; 4.69 µM (active) in assay [7]; 3.32 µM (active) in assay [8]. For the same molecule, the Potency in assay [9] was 4.69 µM (active).

Take `Cn1cncc1[C@@](N)(c1ccc(Cl)cc1)c1ccc2c(c1)c(-c1cccc(Cl)c1)cc(=O)n2C`: the Potency result in assay [1] and in [2] was “inactive” throughout. The Potency in assay [3] was 20.9 µM (active); in assay [4], 6.62 µM (active); in assay [5], 14.8 µM (active); in [6], 7.43 µM (active); in [7], 0.469 µM (active); in assay [9] it was 5.9 µM (active).

As for `CN1CCN(c2cc(C(=O)Nc3ccc4c(c3)-c3c(c(C(N)=O)nn3-c3ccc(F)cc3)CC4)c(Cl)cn2)CC1`, the Potency entry in assay [1] and in assay [2] was “inactive” throughout. The Potency in assay [3] was 16.6 µM (active); in assay [4] it was 0.935 µM (active); in [5], 0.833 µM (active); in [6] it was 7.43 µM (active); in assay [8] it was 16.6 µM (active); in assay [9] it was 23.5 µM (active).

For `CC(C)(C)c1cc(NC(=O)Nc2ccc(-c3cn4c(n3)sc3cc(OCCN5CCOCC5)ccc34)cc2)no1`, the Potency result in [1], in assay [2], in assay [10], in assay [12], in assay [11] and in assay [9] was “inactive” in each case. Moreover, the Potency in [5] is 18.7 µM (active).

As to `COc1cc2ncn(-c3cc(OCc4ccccc4C(F)(F)F)c(C(N)=O)s3)c2cc1OC`, the Potency entry in [1] and in assay [2] was “inactive” in each case. Also, the Potency was 5.26 µM (active) in assay [3], 7.43 µM (active) in assay [4], 0.743 µM (active) in [6] and 0.935 µM (active) in [8].

Turning to `COc1cc(C(=O)NS(=O)(=O)c2ccccc2C)ccc1Cc1cn(C)c2ccc(NC(=O)OC3CCCC3)cc12`, the Potency entry in assay [1] and in assay [9] was “inactive” throughout. The Potency in assay [2] was 9.04 µM (active); in assay [3] it was 23.5 µM (active); in [4], 14.8 µM (active); in assay [5], 16.6 µM (active); in [7], 18.7 µM (active).

On to `COC(=O)C[C@](O)(CCCC(C)(C)O)C(=O)O[C@@H]1C(OC)=C[C@]23CCCN2CCc2cc4c(cc2[C@H]13)OCO4`, for which the Potency result in [1], in [2], in assay [3], in assay [4], in assay [5] and in assay [7] was “inactive” throughout. In addition, in [9], the Potency entry was “inactive”.

As for `CC(C)c1ccc(Cn2ccc3c4c(N)nc(NC5CC5)nc4ccc32)cc1`, the Potency entry in assay [1] is “inactive”. For the same molecule, the Potency is 18 µM (active) in [2]; 4.18 µM (active) in assay [3]; 3.32 µM (active) in assay [4]; 14.8 µM (active) in assay [5]; 0.935 µM (active) in assay [6]; 4.18 µM (active) in assay [7]. Moreover, in assay [8], the Potency was 3.32 µM (active).

Regarding `CN(c1ncccc1CNc1nc(Nc2ccc3c(c2)CC(=O)N3)ncc1C(F)(F)F)S(C)(=O)=O`, the Potency result in [1] and in assay [2] was “inactive” in each case. For the same molecule, the Potency is 5.9 µM (active) in assay [3]; 3.72 µM (active) in assay [4]; 8.33 µM (active) in [5]; 3.32 µM (active) in assay [6]; 9.35 µM (active) in assay [7]; 2.64 µM (active) in [8]. Further, the Potency in assay [9] was 1.48 µM (active).

With `Cc1ccc(CN2CCNCC2)cc1NC(=O)CNc1ccc(F)c(F)c1`, the Potency entry in [1], in assay [2], in assay [10], in assay [4] and in assay [8] was “inactive” throughout. Also, the Potency in assay [5] is 3.32 µM (active).

Consider `Cc1cc(Nc2cc(CN3CCOCC3)c3nc(C)c(Cc4ccc(Cl)cc4F)n3n2)n[nH]1`, for which the Potency result in [1], in [2], in [10] and in [11] was “inactive” throughout. The Potency in assay [3] is 7.43 µM (active); in assay [4] it was 10.5 µM (active); in assay [5], 16.6 µM (active); in assay [6], 0.526 µM (active); in assay [7] it was 13.2 µM (active).

On to `COc1ccc(CC2c3cc(OC)c(OC)cc3CC[N+]2(C)CCC(=O)OCCCCCOC(=O)CC[N+]2(C)CCc3cc(OC)c(OC)cc3C2Cc2ccc(OC)c(OC)c2)cc1OC` (stereo not drawn), for which the Potency result in [1] and in assay [2] was “inactive” each time. Also, the viability (% of DMSO control) in [3] is 122% [at 5.15 µM]. In assay [4], the Potency was 3.28 µM (active). Besides, the viability, % of DMSO in assay [6] was 97.7% [at 5.15 µM]. Moreover, in assay [8], the viability was 97.8% [at 5.15 µM]. Further, in assay [9], the viability (% of DMSO) was 107% [at 5.15 µM].

Regarding `COC(=O)C1=C(C)NC(C)=C(C(=O)OCCN2CCN(C(c3ccccc3)c3ccccc3)CC2)C1c1cccc([N+](=O)[O-])c1` (stereo not drawn), the Potency entry in assay [1], in assay [2], in assay [3], in assay [4], in assay [5] and in assay [6] was “inactive” throughout. Moreover, the Potency entry in assay [9] is “inactive”.

For the origin of these results see PubChem BioAssay (NCATS).
